MCL1-BIM inh = disrupts human MCL1 binding to BIM-BH3 peptide | 320,000 compounds, 0.68% hits | AID 2057 | GST-MCL1 / FITC-Bim-BH3 fluorescence polarization | inhibition, % at 10.9 µM | Q07820;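 active = inhibition above the mean inhibition of all tested compounds plus 3 SD, set per campaign, cut at about 40% in these data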;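 note: 0% = DMSO wells and 100% = unlabeled Bim-BH3 peptide control; higher means more loss of mP so more displacement of Bim peptide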
eLon inh = E. coli protease La inhibition; P0A9M0; purified E. coli Lon protease, fluorescence polarization; inhibition, % at 7.94 µM; 360,000 compounds, 0.42% hits; AID 602123; in the data active = inhibition above about 13%, passing the limit was not always enough;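 note: 0% = enzyme with probe and DMSO and 100% = no enzyme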
EBV gp42 block = EBV gp42 inhibition; Q1HVG2; Fluorescence polarization binding assay, mP read-out; inhibition, % (tested at 21.74 µM); 220,000 compounds, 0.42% hits; AID 1085; in the data active = inhibition above about 50%
MEX-5 binding = C. elegans MEX-5 TCR-2 RNA binding activity; 300,000 compounds, 0.38% hits; MEX-5/FITC-TCR2 RNA binding, fluorescence polarization; hits give low values; activity score (negative = inhibition of binding), % at 10 µM; AID 1832; Q9XUB2;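 active = inhibition past about -25% in most replicates, and total fluorescence under double the plate's negative control median, limit read from the data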;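 note: 0% = DMSO and -100% = 5 µM competing unlabeled TCR2 RNA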
Target sequence (Q9XUB2 whole entry, looked up): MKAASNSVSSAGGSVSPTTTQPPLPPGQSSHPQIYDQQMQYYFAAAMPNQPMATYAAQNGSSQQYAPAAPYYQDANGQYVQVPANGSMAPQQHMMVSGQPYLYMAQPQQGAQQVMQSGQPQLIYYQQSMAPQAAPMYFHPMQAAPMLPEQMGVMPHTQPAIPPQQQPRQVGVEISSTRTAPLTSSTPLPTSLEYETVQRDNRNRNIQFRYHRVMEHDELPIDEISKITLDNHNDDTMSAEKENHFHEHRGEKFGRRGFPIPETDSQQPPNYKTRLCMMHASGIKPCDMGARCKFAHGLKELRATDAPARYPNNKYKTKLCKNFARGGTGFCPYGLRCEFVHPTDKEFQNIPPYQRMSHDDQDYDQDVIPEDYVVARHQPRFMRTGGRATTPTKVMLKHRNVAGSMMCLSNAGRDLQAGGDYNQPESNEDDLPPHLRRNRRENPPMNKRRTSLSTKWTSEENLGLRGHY
Bcl-xL primary = inhibitors of human Bcl-xL | Q07817 | GST-Bcl-xL / FITC-Bim BH3 peptide fluorescence polarization | inhibition, % at 10.9 µM | 320,000 compounds, 0.7% hits;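 active = inhibition above the mean of all tested compounds plus 3 SD, cutoff set per campaign, cut at about 30% in these data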;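 note: 0% = DMSO wells and 100% = unlabeled Bim-BH3 peptide competitor; inhibitors lower millipolarization by displacing the labeled peptide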
GLD-1 RNA inh = GLD-1-TGE RNA interaction inhibition (C. elegans) | inhibition, % at 5.96 µM | Q17339 | purified GLD-1 + fluorescein TGE RNA, fluorescence polarization | 320,000 compounds, 0.44% hits;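 active = percent inhibition above a per-plate cutoff, the plate mean of test compounds plus 3 SD, cut at about 30% in these data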;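 note: 0% = DMSO wells with GLD-1 and probe and 100% = wells lacking GLD-1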
E coli Lon conf = E. coli Lon inhibition confirmation. shares compounds with eLon inh. purified E. coli Lon, fluorescence polarization. inhibition, % at 7.94 µM. 1,400 compounds, 31% hits; in the data active = inhibition above about 16%;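 note: 0% = enzyme with probe and DMSO and 100% = no enzyme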
Numbers without * were called inactive; ? = inconclusive; . = not tested or not shown; + = active, no number. Rows were chosen to be rich in hits. Some 1.5% of all compounds tested hit in one or more screens of this group.

SMILES	MCL1-BIM inh	eLon inh	EBV gp42 block	MEX-5 binding	Bcl-xL primary	GLD-1 RNA inh	E coli Lon conf
Cc1ccc(Nc2nnc(SCC(=O)NC3CC3)s2)cc1	-5	-9	.	.	-5	2	.
CCCn1c(=S)[nH]c2cc(C(=O)N3CCN(C)CC3)ccc2c1=O	.	14*	.	.	.	.	2
O=C(Nn1c(O)c(C=C2N=c3ccccc3=N2)sc1=S)c1ccccc1	5	-21	9	-1	2	6	.
COC(=O)C1=C(C)OC(N)=C(C#N)C1c1ccco1 (stereo not drawn)	9	-16	-14	3	5	-3	.
CC1(c2ccc3ccccc3c2)NC(=O)N(CC(=O)Nc2cccc(S(=O)(=O)N3CCOCC3)c2)C1=O (stereo not drawn)	-1	2	3	2	6	4	.
COc1cc2oc(=O)cc(CN3CCCCCCC3)c2cc1Cl	.	-8	.	.	.	.	.
COc1ccc(CN2C(=NC(=O)c3ccccc3)SC3CS(=O)(=O)CC32)cc1OC (stereo not drawn)	-2	2	.	1	0	-12	.
CC(=O)c1c(C)[nH]c(C(=O)OCC(=O)N(Cc2ccccc2)C(C)(C)C)c1C	.	71*	.	.	.	.	-63
CCSC1=N/C(=C\c2ccc(C(=O)O)cc2)C(=O)S1	8	-9	-5	-6	5	-6	.
CC(=O)N1CCCC1(C(=O)O)c1ccccc1 (stereo not drawn)	2	-2	-3	1	5	3	.
O=C(c1cc2ccccc2o1)N1CCN(S(=O)(=O)c2ccccc2)CC1	.	19*	.	.	.	.	-7
O=S(=O)(NCCN1CCOCC1)c1ccc(Cl)c(Cl)c1	3	16*	.	-1	5	6	-1
Nc1ccc2c3c(cccc13)-c1ccccc1-2	.	189*	.	.	.	.	+
CC(=O)N1CCOc2ccc(S(=O)(=O)N3CCC(C(=O)NCc4ccc(F)cc4)CC3)cc21	1	-5	.	0	2	5	.
CN1CCN(/N=C/c2ccc(-c3ccccc3)cc2)CC1	5	-1	-18	4	5	5	.
CCC(=O)Nc1nnc(C(C)(C)C)s1	5	18*	-9	0	7	-2	-10
CCOc1ccccc1N(CC)C(=O)c1ccc2c(=O)n3c(nc2c1)CCCCC3	1	21*	.	3	2	5	-3
COc1ccc(C(=O)COC(=O)C2COc3ccccc3O2)cc1F (stereo not drawn)	.	1	.	.	.	4	.
COc1ccccc1C(=O)Nc1cccc(Oc2c(F)c(F)c(F)c(F)c2F)c1	-2	5	-16	-4	1	-2	.
Nc1nc(N=Nc2ccc(O)cc2)cc(=O)[nH]1	.	67*	.	.	.	.	35*
CC1=NN(C(N)=S)C(=O)C1N=Nc1ccccc1O (stereo not drawn)	12	19*	.	5	13	-8	26*
Cc1cc(-c2csc(N)n2)c(C)n1C	42*	16*	-18	-47*	41*	15	1
CC1CCCCC1NC(=O)CN1C(=O)c2cccc(N)c2C1=O (stereo not drawn)	.	17*	79*	-8	.	.	26*
O=C(C[C@@H]1C/C=C\C[C@H](Cc2ccc(F)cc2)C(=O)OC[C@H]2CCCN2C1=O)NCCO	.	-2	.	.	.	-1	.
Cc1cccc(C)c1NC(=O)C1CCN(S(C)(=O)=O)CC1	2	40*	.	3	7	0	5
SMILES	MCL1-BIM inh	eLon inh	EBV gp42 block	MEX-5 binding	Bcl-xL primary	GLD-1 RNA inh	E coli Lon conf
Cn1cnnc1SCC(=O)Nc1ccc2ccccc2c1	-6	14*	.	.	0	7	1
Nc1ccc2c3c(cccc13)C(=O)N(c1ccccc1)C2=O	.	+	162*	?	.	.	+
O=C(Nc1ccc2ccccc2n1)c1ccccc1Cl	-4	-4	.	-1	4	-4	.
N=c1c2c(-c3ccccc3)c(-c3ccccc3)n(Cc3ccco3)c2ncn1CCCN1CCOCC1	6	14*	-14	2	6	0	-1
O=C(O)c1ccc(N2CCCCCC2)c(N2C(=O)c3ccccc3C2=O)c1	2	0	-7	-2	7	4	.
N#Cc1ccccc1NC(=O)COC(=O)c1ccc(F)cc1F	-2	17*	.	1	2	-1	-4
COc1cccc(/C=N/N2CCOCC2)c1O	0	-5	6	1	-2	6	.
CC1CCC(NC(=O)CCS(=O)(=O)c2ccc3c(c2)NC(=O)CS3)CC1 (stereo not drawn)	1	-3	.	0	5	-6	.
CCCCOc1cccc(C(=O)NC(=S)Nc2cccnc2)c1	11	19*	-13	2	2	-5	-46
COc1ccc(OC)c(NC(=O)CCN2CCN(CCO)CC2)c1	-3	5	.	3	6	3	.
CC(=O)Nc1ccc(OS(=O)(=O)c2ccc([N+](=O)[O-])cc2)cc1	2	-2	-10	-3	4	5	.
COc1ccc(Oc2cc(Cl)nc(N)n2)cc1	3	-4	5	1	3	0	.
Cc1cc(C(=O)COC(=O)c2cccc(O)c2)c(C)n1C1CC1	0	28*	.	.	-1	6	-34
CC(C)(C)c1ccc(C(=O)NCC(=O)N2CCCCCC2)cc1	-4	0	.	1	1	-10	.
Cc1nc(SCc2nc3ccc(C(=O)c4ccccc4)cc3[nH]2)c2oc3ccccc3c2n1	.	-35	.	.	.	-47	.
Nc1nc(-c2ccco2)c(-c2ccco2)s1	25	2	-13	-1	18	2	.
COc1cccc(CC(=O)Nc2nc3c(s2)C(=O)CC(C)(C)C3)c1	4	3	-4	-4	0	1	.
c1ccc(C2OC3c4cccc5cccc(c45)C3N2c2ccccc2)cc1 (stereo not drawn)	12	56*	-14	1	10	8	2
COc1ccc(/C=C/C(=O)OCC(=O)N2c3ccccc3CC2C)c(OC)c1 (stereo not drawn)	.	14*	.	.	.	.	-4
Cc1ccc(S(=O)(=O)N2CCC(C(=O)Nc3nnc(C)s3)CC2)cc1	6	-1	.	-1	4	9	.
COCCCn1c(=NC(=O)c2ccncc2)c(C#N)cc2c(=O)n3cccc(C)c3nc21	39	38*	36	3	41*	19	22*
Cn1c(CNC(=O)Nc2cccc(Cl)c2)nnc1SCc1ccccc1	-4	15*	-5	0	0	5	-13
Cc1cc(C)n2nc(C(=O)OCC(=O)N3C(C)CCCC3C)nc2n1 (stereo not drawn)	-11	-2	.	0	-4	3	.

Bioassay records deposited in PubChem by several laboratories.
